From PubChem BioAssay (NCI)
About 83,000 compounds went through this panel and 20% of them were active in at least one assay; those are over-represented in the sample as a whole.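 Cell lines were cultured in 96-well plates, exposed to a single compound concentration, and assessed for percent growth 48 hours later.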 Values without a mark were called inactive. Calls of active or inactive are those of the source. How the source made its calls: active means growth percent below 10; inactive means the rest.

Tests used:
Assay in all cases: NCI-60 one-dose screen, 48 h (100 = growth as untreated, 0 = no growth, -100 = all killed)
Conditions in all cases: 10 µM unless noted
[1] = tested on: DU-145 prostate
[2] = tested on: K-562 leukemia
[3] = tested on: MALME-3M melanoma
[4] = tested on: MDA-MB-231 breast
[5] = tested on: RXF 393 renal
[6] = tested on: SF-268 CNS
[7] = tested on: SF-295 CNS
[8] = tested on: SF-539 CNS
[9] = tested on: UACC-257 melanoma
[10] = tested on: M14 melanoma
[11] = tested on: HCT-15 colon
[12] = tested on: HT29 colon
[13] = tested on: SNB-75 CNS
[14] = tested on: SNB-19 CNS
[15] = tested on: U251 CNS
[16] = tested on: PC-3 prostate
[17] = tested on: SK-MEL-5 melanoma
[18] = tested on: UACC-62 melanoma
[19] = tested on: LOX IMVI melanoma
[20] = tested on: SK-MEL-28 melanoma

SMILES	growth [1]	growth [2]	growth [3]	growth [4]	growth [5]	growth [6]	growth [7]	growth [8]	growth [9]	growth [10]	growth [11]	growth [12]	growth [13]	growth [14]	growth [15]	growth [16]	growth [17]	growth [18]	growth [19]	growth [20]
CCOc1ccc(-n2c(-c3cc(OC)c(OC)c(OC)c3)nnc2-c2ccc(OC)cc2N)cc1	57.6%	70.3%	79.7%	82.7%	51.9%	86.9%	84.8%	77.6%	57.2%	68.1%	64.9%	52.7%	76.3%	75.5%	65.6%	63.3%	66%	66.7%	80.3%	80.2%
O=S1(=O)N(CCNc2nccc(-c3c(-c4cccc(O)c4)nc4sccn34)n2)CCN1Cc1ccccc1	74.1%	46.1%	50.8%	52.6%	68.6%	86%	62.8%	63.9%	37.2%	28.4%	55.7%	37%	70.4%	113%	69%	63%	30.6%	20.7%	28.6%	60.2%
O=C(O)c1cccc2oc(-c3ccccc3O)nc12	63.6%	60.9%	70.9%	51.9%	61%	45%	31.7%	50%	80.2%	54.8%	34.1%	36.1%	74.7%	67.8%	45.6%	47.8%	58.1%	65%	4.75% (active)	77.9%
OCc1cn(-c2ccc(Cl)cc2)nc1-c1ccc(O)cc1	97%	88%	100%	97.9%	107%	78.6%	100%	93.2%	108%	95%	93.7%	92.6%	83.3%	104%	106%	96.5%	95.4%	100%	92.2%	108%
COC(=O)Nc1nc2ccc(Sc3ccccc3)cc2[nH]1	17.5%	5.33% (active)	41.9%	45.6%	15%	37.8%	-16.1% (active)	0.846% (active)	52.1%	8.93% (active)	13.8%	4.14% (active)	21.7%	31.3%	17%	26.6%	8.9% (active)	35.9%	19.3%	48.9%
Nc1nccc2c1ccn2-c1cccc(NC(=O)c2ccc(N3CCOCC3)c(C(F)(F)F)c2)c1	-0.195% (active)	9.79% (active)	39.8%	6.1% (active)	-75.9% (active)	21.8%	-30.9% (active)	3.23% (active)	59.2%	16%	9.8% (active)	-47.2% (active)	23.8%	31.9%	8.89% (active)	18%	-43.7% (active)	13.8%	5.35% (active)	47.3%
CCN(CC)CC(=O)Nc1c(C)cccc1C	121%	99.8%	93.3%	108%	102%	108%	89.8%	104%	108%	100%	98.1%	111%	95.5%	106%	106%	100%	93.2%	105%	100%	110%
CC(=O)CC/C=C(\C)[C@H](O)[C@H](C)C(=O)O[C@H]1C[C@H](C)C=C2C=C[C@@]3(C)O[C@@H](O)CC(=O)[C@]3(C)[C@H]21	-22% (active)	-8.89% (active)	-82.5% (active)	-39.2% (active)	-88% (active)	-21.5% (active)	-22.7% (active)	-35.2% (active)	-33.7% (active)	-84.2% (active)	0.209% (active)	-33.8% (active)	-85.3% (active)	-12.3% (active)	-25.9% (active)	-31.2% (active)	-91.7% (active)	-56.6% (active)	-55.1% (active)	-40.7% (active)
Cc1cccc(Cc2cnc(NC(=O)CCc3ccc(C)o3)s2)c1	18.8%	6.63% (active)	82.8%	15.4%	8.05% (active)	38%	10.4%	2.41% (active)	79.6%	11.5%	7.47% (active)	0.165% (active)	23.9%	23.1%	27.2%	21.9%	-11.7% (active)	21.6%	29.9%	61%
O=C(N/N=C/c1ccccc1O)c1ccccc1O	38.7%	37.8%	47.9%	56.7%	54%	36.6%	42.1%	34.5%	5.06% (active)	36.5%	30.1%	72.9%	78.3%	51.7%	36.2%	39.6%	10.6%	24%	12.8%	46.9%
c1cncc(-c2nc3ccccc3[nH]2)c1	112%	102%	109%	83.4%	94.6%	105%	118%	97.8%	27.7%	99.7%	111%	102%	96.9%	111%	104%	89.7%	90.8%	85.5%	94.4%	87%
Cc1cccc(NCS(=O)(=O)O)c1	112%	107%	102%	111%	109%	109%	106%	95.7%	83.2%	106%	101%	101%	106%	101%	87.8%	93%	99.7%	113%	95.2%	113%
CC(C)C1(C(C)C)NC(=O)NC1=O	93.7%	108%	163%	109%	107%	94%	99.4%	91.6%	106%	110%	110%	103%	94.5%	101%	103%	93.3%	91.5%	106%	102%	95.9%
COc1cc2c(cc1OC)-c1c(oc3c4c(ccc3c1=O)OC(C)(C)C=C4)CO2	90.9%	39.9%	93.2%	81.5%	96.9%	79.4%	51.7%	83.5%	54.8%	83.1%	82.8%	89.5%	75.8%	75.5%	88.6%	75.1%	23.8%	61.1%	63%	93.8%
CCNc1cc(S(=O)(=O)O)ccc1C	108%	102%	106%	102%	110%	113%	101%	102%	83.2%	106%	105%	102%	99.4%	104%	98.3%	90.5%	102%	105%	97.2%	108%
CN(C)c1ccc(/C=c2\s/c(=C\C(=O)C(C)(C)C)[nH]c2=O)cc1	93.1%	111%	93.6%	118%	122%	93.5%	94.9%	96.6%	96.1%	101%	95.5%	91%	94.3%	97.5%	94.1%	85.2%	101%	95.3%	87.1%	104%
